Screens deposited in PubChem by National Center for Advancing Translational Sciences (NCATS).
Sampled rows, rich in hits. Any-hit rate of the full collection: about 10%.
GPT2 inhibitor: GPT2 alanine aminotransferase inhibition. Q8TD30. Recombinant GPT2, coupled pyruvate oxidase/HRP Amplex Red fluorescence. Potency, µM (highest dose often 57.7 µM), most hits filed as inhibitors. 100,000 tested, 0.25% active. AID 1671188; also: nearly all actives have a fitted effect of over 60% in size
Target sequence (Q8TD30 whole entry, looked up): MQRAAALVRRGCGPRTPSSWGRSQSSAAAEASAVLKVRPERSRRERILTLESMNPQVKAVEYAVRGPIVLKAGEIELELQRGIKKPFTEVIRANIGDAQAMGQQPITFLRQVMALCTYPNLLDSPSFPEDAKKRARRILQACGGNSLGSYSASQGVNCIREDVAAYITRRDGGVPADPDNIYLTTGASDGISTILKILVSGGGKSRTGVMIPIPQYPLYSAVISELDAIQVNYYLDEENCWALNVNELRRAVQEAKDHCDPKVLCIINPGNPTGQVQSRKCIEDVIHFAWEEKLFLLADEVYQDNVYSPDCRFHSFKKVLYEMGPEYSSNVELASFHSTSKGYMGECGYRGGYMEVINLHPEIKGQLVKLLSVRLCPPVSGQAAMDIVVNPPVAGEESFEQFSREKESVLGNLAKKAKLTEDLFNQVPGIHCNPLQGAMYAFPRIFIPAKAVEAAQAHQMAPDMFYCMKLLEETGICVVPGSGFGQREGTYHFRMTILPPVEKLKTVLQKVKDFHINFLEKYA
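Fluorescence of coupled pyruvate oxidase/HRP/Amplex Red system (50uM Amplex, 30 min, dark) reports pyruvate formed by GPT2. Enzyme reaction: 10ng/uL GPT2, 2mM L-alanine, 250uM a-KG, 30 min room temperature, pH 7.5; 50uM AOA control.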
3T3 cytotox: NIH 3T3 cell cytotoxicity; Potency, µM (doses to about 96.7 µM), most hits filed as inhibitors; 94,000 tested, 4.3% active; NIH 3T3 viability, CellTiter-Glo ATP luminescence, 48-72 h; also: nearly all actives have a fitted effect of over 55% in size
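NIH 3T3 cells at 400 cells/well received 23 nL of compound by pintool and were incubated 48 or 72 h at 37 °C. Viability was read as ATP-coupled CellTiter-Glo luminescence.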
HEK293 tox: kills HEK 293 cells | HEK 293 viability, ATP luminescence (CellTiter-Glo), 48-72 h | Potency, µM (top dose mostly 115 µM), most hits filed as inhibitors | 94,000 tested, 6.6% active | AID 1345083; also: nearly all actives have a fitted effect of over 60% in size
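HEK 293 cells at 250 cells/well were exposed to compounds by pintool transfer for 48 or 72 hr at 37 degree Celsius, 5% CO2. Viability was read as ATP-coupled luminescence with CellTiter-Glo after 10 min at room temperature.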
Luciferase inh: blocks purified firefly luciferase enzyme activity | Potency, µM (titrated, usually from 115 µM), most hits filed as inhibitors | 76,000 tested, 2.5% active | P08659 | AID 1347043 | purified P. pyralis luciferase, luminescence, biochemical; also: nearly all actives have a fitted effect of over 65% in size
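Cell-free enzyme assay, 10nM P. pyralis luciferase, luciferin and ATP each at 10uM. Inhibition profiled over a 6-point titration, read as luminescence.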
hNpr1 antagonist: human Npr1 receptor antagonism; 76,000 tested, 1.6% active; AID 1347048; HEK293 hNpr1 GloSensor cGMP, ANP-stimulated luminescence; P16066; Potency, µM (top dose mostly 46.3 µM), usual class: inhibitors; calls by dose curve; also: nearly all actives have a fitted effect of over 60% in size
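Compound pre-incubated 30 min at room temperature on GloSensor-loaded HEK293 cells stably carrying hNpr1 and the pGS-40F cGMP biosensor. Stimulation uses hNppA at 0.1 nM final; luminescence is taken at baseline and 20 min post-agonist.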
Large screens that a line does not name were inactive. Unless noted, calls follow the shape of the dose curve; as a rule, active = well fitted curve in the direction sought with a large enough effect; inconclusive = small, poorly fitted or top-dose-only effect, or another doubt; inactive = no such curve, though single readings can be large; an effect the other way counts as inactive or inconclusive.

Cn1cc(CN2C[C@@H]3C[C@H](C2)c2ccc(NS(=O)(=O)c4cccc(F)c4)c(=O)n2C3)c2ccccc21	3T3 cytotox 13µM, HEK293 tox 32µM
CN(C)c1cccc(Oc2nnnn2[C@H]2CO[C@H]3[C@@H]2OC[C@@H]3NC(=O)NCc2ccccc2)c1	none
CC(C)c1ccc(CC(=O)N2CCCc3ncc(C(=O)NCCc4ccccc4)cc32)cc1	3T3 cytotox inconclusive, HEK293 tox inconclusive, Luciferase inh inconclusive, hNpr1 antagonist inconclusive
O=C1c2c(nc(COc3cccc(Cl)c3)n2Cc2ccccc2)NCCN1CCOc1ccccc1	3T3 cytotox 18µM, HEK293 tox inconclusive
Cc1ccc(CN2CCOC[C@H](Oc3ccc(C(F)(F)F)cc3)C2)cc1	3T3 cytotox 79.4µM, HEK293 tox 100µM
O=C1NC(=NC2CCCC2)C2(CCCN(Cc3ccc(F)cc3)C2)N1c1cccnc1 (centres undefined)	3T3 cytotox 16µM (no result: Luciferase inh, hNpr1 antagonist)
CN(C)c1ccc(C(=O)N[C@H]2C[C@@H](c3nc(-c4ccc5c(c4)OCO5)no3)N(C)C2)cc1	3T3 cytotox inconclusive, HEK293 tox inconclusive
CN1c2cc(C(=O)Nc3cccc(C#N)c3)ccc2C(=O)N2CCCCCC21 (centres undefined)	3T3 cytotox inconclusive, HEK293 tox inconclusive, Luciferase inh 28µM
CC1=NS(=O)(=O)N(C)C=C1C(=O)OCc1nc(C)no1	none
Cc1ccc(-c2noc([C@@H]3Cc4nc[nH]c4CN3Cc3ccc(F)cc3)n2)cc1	3T3 cytotox 35µM, HEK293 tox 89µM, Luciferase inh 50µM, hNpr1 antagonist inconclusive
CC(C(=O)N1CC(Oc2ccc(-c3noc(-c4ccncc4)n3)cc2)C1)c1ccccc1 (centres undefined)	3T3 cytotox 25.1µM, HEK293 tox inconclusive (no result: Luciferase inh, hNpr1 antagonist)
CN(Cc1ccc2nonc2c1)C(=O)C1CCN(C(=O)C2CCCC2)CC1	3T3 cytotox 40µM, HEK293 tox inconclusive
Cc1cccc(CNC(=O)C2CCN(C(=O)c3ncn4c3COC(c3ccc(F)cc3)C4)CC2)c1 (centres undefined)	Luciferase inh 45µM
COc1cc2c(cc1CNc1ncncn1)CCC2	3T3 cytotox inconclusive, HEK293 tox inconclusive
COc1ccc(Nc2ccnc(N3CCC(C(=O)N4CCOCC4)CC3)n2)cc1	GPT2 inhibitor inconclusive (no result: Luciferase inh, hNpr1 antagonist)
COCCNC(=O)C1CCCN(Cc2cccc(-c3cccc(C)c3)c2)C1 (centres undefined)	3T3 cytotox inconclusive, HEK293 tox inconclusive (no result: Luciferase inh, hNpr1 antagonist)
O=C(c1ccc2c(c1)N(C(=O)c1ccccc1)CC2)N1CCN(c2cccc(Cl)c2)CC1	3T3 cytotox inconclusive, HEK293 tox 31.6µM
CN(C)CCNC(=O)c1nc2nc(-c3ccccc3)c(-c3ccncc3)cc2n1C	3T3 cytotox 100µM, HEK293 tox inconclusive
O=C(c1cccc(OC2CN(Cc3cccc(F)c3)C2)c1)N1CCOCC1	none
Cc1ccc(C2Cn3nnc(C(=O)N4CCC(C(=O)NC(C)C)CC4)c3CO2)cc1 (centres undefined)	Luciferase inh 20µM
Cc1cnc(CN(C)c2cc(C3CC(O)C3)nc(N)n2)[nH]1 (centres undefined)	none
COc1cccc(C(=O)NC(C(=O)N2CCCCC2)C2CCN(C(=O)c3cccc(F)c3)CC2)c1 (centres undefined)	none
COc1cccc(-c2cc(C(=O)NCC(F)(F)F)c3cnn(C)c3n2)c1	3T3 cytotox inconclusive (no result: GPT2 inhibitor, Luciferase inh, hNpr1 antagonist)
O=C(O)CCn1ncc2cc(OCC3CCN(C(=O)C4CC4)CC3)ccc21	3T3 cytotox inconclusive, Luciferase inh inconclusive
CN1CCC2(Cc3ccccc3CN(C(=O)c3ccccc3)C2)C1 (centres undefined)	HEK293 tox inconclusive (no result: Luciferase inh, hNpr1 antagonist)
CC(=O)Nc1ccc(C(=O)NC[C@@H]2C=C(C)[C@H](Cc3nnc(-c4ccccc4F)o3)C[C@H]2C(C)C)cc1	3T3 cytotox inconclusive, HEK293 tox 28µM
O=C(c1ccc2ccccc2c1)N1C[C@@H]2C[C@H](C1)c1ccc(NS(=O)(=O)Cc3ccccc3)c(=O)n1C2	3T3 cytotox 79µM, HEK293 tox inconclusive
Cc1noc(-c2cccc(OC3CN(C(=O)NCc4ccccc4)C3)c2)n1	3T3 cytotox inconclusive, HEK293 tox inconclusive
